# In article PMC12820563, “FoxP3 forms a head-to-head dimer in vivo and stabilizes its multimerization on adjacent microsatellites”:
# The full ranking holds about 16,000 sequences; the median of “rpm ratio (pull-down/input)” is about 0.5, and the highest 2% start at about 5.5. Shown is part of a subset that was picked to be rich in the highest values.
# Target: T1, MBP-FoxP3dN (Mus musculus, UniProt Q99JB6 188-423)
# T1 sequence: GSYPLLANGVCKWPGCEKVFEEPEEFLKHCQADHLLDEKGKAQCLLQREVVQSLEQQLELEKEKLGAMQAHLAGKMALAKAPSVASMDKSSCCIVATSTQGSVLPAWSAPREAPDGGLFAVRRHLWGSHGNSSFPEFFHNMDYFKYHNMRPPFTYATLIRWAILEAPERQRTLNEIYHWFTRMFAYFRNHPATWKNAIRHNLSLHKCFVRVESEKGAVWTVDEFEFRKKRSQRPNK
# Assay: PD-seq (MBP pull-down with sequencing); 20 mM Tris-HCl pH 7.5, 100 mM NaCl, 1.5 mM MgCl2, 0.4 uM protein, 0.1 uM dsDNA library, 30 min, room temperature, amylose pull-down; high values mean tight binding
# Conditions: protein: recombinant; tags: His6-MBP; chain copies: 2; dsDNA, one strand shown
# Method in brief: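 Mouse FoxP3 or FoxP1 fragment lacking the N-terminus, His6-MBP-tagged and expressed in E. coli, was incubated at 0.4 µM with 0.1 µM Klenow-filled degenerate double-stranded DNA library for 30 min at room temperature in Tris pH 7.5 buffer with NaCl and MgCl2. Complexes captured on amylose resin were washed three times and their DNA sequenced on Illumina. Binding is reads-per-million enrichment of pull-down over input, replicates pooled.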
row,Sequence,binding signal
1,GATGATTGTTCTCCCAGCTGATGAATTGTACTATTCGAGTAAACAAATTTTCCTAATCTTTCTGTTCAAGCGCCATCTAC,0.669 RPM ratio (pull-down/input)
2,GATGATTGTTCTCCCAGCTGATGAATTCGTGCATTCGAGTAAACAAATTTTCCTAATCTTTCTGTTCAAGCGCCATCTAC,6.29 RPM ratio (pull-down/input)
3,GATGATTGTTCTCCCAGCTGATGAATTTTGCCATTCGAGTAAACAAATTTTCCTAATCTTTCTGTTCAAGCGCCATCTAC,5.66 RPM ratio (pull-down/input)
4,GATGATTGTTCTCCCAGCTGATGAATTGCATCAATCGAGTAAACAAATTTTCCTAATCTTTCTGTTCAAGCGCCATCTAC,3.31 RPM ratio (pull-down/input)
5,GATGATTGTTCTCCCAGCTGATGAATTTGTAATCTCGAGTAAACAAATTTTCCTAATCTTTCTGTTCAAGCGCCATCTAC,3.82 RPM ratio (pull-down/input)
6,GATGATTGTTCTCCCAGCTGATGAATTATGAAACTCGAGTAAACAAATTTTCCTAATCTTTCTGTTCAAGCGCCATCTAC,0.828 RPM ratio (pull-down/input)
7,GATGATTGTTCTCCCAGCTGATGAATTCCTACGGTCGAGTAAACAAATTTTCCTAATCTTTCTGTTCAAGCGCCATCTAC,0.213 RPM ratio (pull-down/input)
8,GATGATTGTTCTCCCAGCTGATGAATTTTGCATGTCGAGTAAACAAATTTTCCTAATCTTTCTGTTCAAGCGCCATCTAC,6.69 RPM ratio (pull-down/input)
9,GATGATTGTTCTCCCAGCTGATGAATTGTGCCATTCGAGTAAACAAATTTTCCTAATCTTTCTGTTCAAGCGCCATCTAC,6.37 RPM ratio (pull-down/input)
10,GATGATTGTTCTCCCAGCTGATGAATTACTGAATTCGAGTAAACAAATTTTCCTAATCTTTCTGTTCAAGCGCCATCTAC,0.586 RPM ratio (pull-down/input)
11,GATGATTGTTCTCCCAGCTGATGAATTGCGTCATTCGAGTAAACAAATTTTCCTAATCTTTCTGTTCAAGCGCCATCTAC,2.09 RPM ratio (pull-down/input)
12,GATGATTGTTCTCCCAGCTGATGAATTAGTAAACTCGAGTAAACAAATTTTCCTAATCTTTCTGTTCAAGCGCCATCTAC,1.08 RPM ratio (pull-down/input)
13,GATGATTGTTCTCCCAGCTGATGAATTTGCCGCCTCGAGTAAACAAATTTTCCTAATCTTTCTGTTCAAGCGCCATCTAC,0.88 RPM ratio (pull-down/input)
14,GATGATTGTTCTCCCAGCTGATGAATTACGTGGGTCGAGTAAACAAATTTTCCTAATCTTTCTGTTCAAGCGCCATCTAC,0.527 RPM ratio (pull-down/input)
15,GATGATTGTTCTCCCAGCTGATGAATTGAATATGTCGAGTAAACAAATTTTCCTAATCTTTCTGTTCAAGCGCCATCTAC,0.689 RPM ratio (pull-down/input)
16,GATGATTGTTCTCCCAGCTGATGAATTTGTTGCGTCGAGTAAACAAATTTTCCTAATCTTTCTGTTCAAGCGCCATCTAC,6.75 RPM ratio (pull-down/input)
17,GATGATTGTTCTCCCAGCTGATGAATTTCGTTATTCGAGTAAACAAATTTTCCTAATCTTTCTGTTCAAGCGCCATCTAC,2.7 RPM ratio (pull-down/input)
18,GATGATTGTTCTCCCAGCTGATGAATTTCGCGAGTCGAGTAAACAAATTTTCCTAATCTTTCTGTTCAAGCGCCATCTAC,0.675 RPM ratio (pull-down/input)
19,GATGATTGTTCTCCCAGCTGATGAATTTTTTTAGTCGAGTAAACAAATTTTCCTAATCTTTCTGTTCAAGCGCCATCTAC,0.273 RPM ratio (pull-down/input)
20,GATGATTGTTCTCCCAGCTGATGAATTTAGTAAATCGAGTAAACAAATTTTCCTAATCTTTCTGTTCAAGCGCCATCTAC,0.439 RPM ratio (pull-down/input)
21,GATGATTGTTCTCCCAGCTGATGAATTATACTTGTCGAGTAAACAAATTTTCCTAATCTTTCTGTTCAAGCGCCATCTAC,1.05 RPM ratio (pull-down/input)

row,Sequence,binding signal
1,GATGATTGTTCTCCCAGCTGATGAATTCTCAGCTTCGAGTAAACAAATTTTCCTAATCTTTCTGTTCAAGCGCCATCTAC,0.293 RPM ratio (pull-down/input)
2,GATGATTGTTCTCCCAGCTGATGAATTTGGTGTGTCGAGTAAACAAATTTTCCTAATCTTTCTGTTCAAGCGCCATCTAC,3.91 RPM ratio (pull-down/input)
3,GATGATTGTTCTCCCAGCTGATGAATTGTATATCTCGAGTAAACAAATTTTCCTAATCTTTCTGTTCAAGCGCCATCTAC,3.03 RPM ratio (pull-down/input)
4,GATGATTGTTCTCCCAGCTGATGAATTGCCCCCTTCGAGTAAACAAATTTTCCTAATCTTTCTGTTCAAGCGCCATCTAC,0.413 RPM ratio (pull-down/input)
5,GATGATTGTTCTCCCAGCTGATGAATTCGCAAACTCGAGTAAACAAATTTTCCTAATCTTTCTGTTCAAGCGCCATCTAC,0.431 RPM ratio (pull-down/input)
6,GATGATTGTTCTCCCAGCTGATGAATTTCACGCATCGAGTAAACAAATTTTCCTAATCTTTCTGTTCAAGCGCCATCTAC,1.01 RPM ratio (pull-down/input)
7,GATGATTGTTCTCCCAGCTGATGAATTGTAAACATCGAGTAAACAAATTTTCCTAATCTTTCTGTTCAAGCGCCATCTAC,5.2 RPM ratio (pull-down/input)
8,GATGATTGTTCTCCCAGCTGATGAATTATGCGTGTCGAGTAAACAAATTTTCCTAATCTTTCTGTTCAAGCGCCATCTAC,5.88 RPM ratio (pull-down/input)
9,GATGATTGTTCTCCCAGCTGATGAATTCAATAGCTCGAGTAAACAAATTTTCCTAATCTTTCTGTTCAAGCGCCATCTAC,0.877 RPM ratio (pull-down/input)
10,GATGATTGTTCTCCCAGCTGATGAATTTTGTTCGTCGAGTAAACAAATTTTCCTAATCTTTCTGTTCAAGCGCCATCTAC,1.45 RPM ratio (pull-down/input)
11,GATGATTGTTCTCCCAGCTGATGAATTAATAGAGTCGAGTAAACAAATTTTCCTAATCTTTCTGTTCAAGCGCCATCTAC,0.294 RPM ratio (pull-down/input)
12,GATGATTGTTCTCCCAGCTGATGAATTAGTTACATCGAGTAAACAAATTTTCCTAATCTTTCTGTTCAAGCGCCATCTAC,0.891 RPM ratio (pull-down/input)
13,GATGATTGTTCTCCCAGCTGATGAATTTTGGCATTCGAGTAAACAAATTTTCCTAATCTTTCTGTTCAAGCGCCATCTAC,5.56 RPM ratio (pull-down/input)
14,GATGATTGTTCTCCCAGCTGATGAATTTGTTTAGTCGAGTAAACAAATTTTCCTAATCTTTCTGTTCAAGCGCCATCTAC,7.22 RPM ratio (pull-down/input)
15,GATGATTGTTCTCCCAGCTGATGAATTGCCCATGTCGAGTAAACAAATTTTCCTAATCTTTCTGTTCAAGCGCCATCTAC,0.577 RPM ratio (pull-down/input)
16,GATGATTGTTCTCCCAGCTGATGAATTACCACCCTCGAGTAAACAAATTTTCCTAATCTTTCTGTTCAAGCGCCATCTAC,0.312 RPM ratio (pull-down/input)
17,GATGATTGTTCTCCCAGCTGATGAATTCTTTGCATCGAGTAAACAAATTTTCCTAATCTTTCTGTTCAAGCGCCATCTAC,0.99 RPM ratio (pull-down/input)
18,GATGATTGTTCTCCCAGCTGATGAATTAGCGCATTCGAGTAAACAAATTTTCCTAATCTTTCTGTTCAAGCGCCATCTAC,7.23 RPM ratio (pull-down/input)
19,GATGATTGTTCTCCCAGCTGATGAATTGATTATGTCGAGTAAACAAATTTTCCTAATCTTTCTGTTCAAGCGCCATCTAC,1.86 RPM ratio (pull-down/input)
20,GATGATTGTTCTCCCAGCTGATGAATTGCGCATGTCGAGTAAACAAATTTTCCTAATCTTTCTGTTCAAGCGCCATCTAC,6.5 RPM ratio (pull-down/input)
21,GATGATTGTTCTCCCAGCTGATGAATTTGTTTTATCGAGTAAACAAATTTTCCTAATCTTTCTGTTCAAGCGCCATCTAC,6.46 RPM ratio (pull-down/input)

row,Sequence,binding signal
1,GATGATTGTTCTCCCAGCTGATGAATTATTTGTGTCGAGTAAACAAATTTTCCTAATCTTTCTGTTCAAGCGCCATCTAC,2.76 RPM ratio (pull-down/input)
2,GATGATTGTTCTCCCAGCTGATGAATTTGATTATTCGAGTAAACAAATTTTCCTAATCTTTCTGTTCAAGCGCCATCTAC,4.96 RPM ratio (pull-down/input)
3,GATGATTGTTCTCCCAGCTGATGAATTCGGCACTTCGAGTAAACAAATTTTCCTAATCTTTCTGTTCAAGCGCCATCTAC,0.811 RPM ratio (pull-down/input)
4,GATGATTGTTCTCCCAGCTGATGAATTTCTGGTGTCGAGTAAACAAATTTTCCTAATCTTTCTGTTCAAGCGCCATCTAC,0.353 RPM ratio (pull-down/input)
5,GATGATTGTTCTCCCAGCTGATGAATTAGATGTGTCGAGTAAACAAATTTTCCTAATCTTTCTGTTCAAGCGCCATCTAC,2.71 RPM ratio (pull-down/input)
6,GATGATTGTTCTCCCAGCTGATGAATTGCTCAAATCGAGTAAACAAATTTTCCTAATCTTTCTGTTCAAGCGCCATCTAC,0.408 RPM ratio (pull-down/input)
7,GATGATTGTTCTCCCAGCTGATGAATTGAAGGGATCGAGTAAACAAATTTTCCTAATCTTTCTGTTCAAGCGCCATCTAC,0.265 RPM ratio (pull-down/input)
8,GATGATTGTTCTCCCAGCTGATGAATTCGCCAACTCGAGTAAACAAATTTTCCTAATCTTTCTGTTCAAGCGCCATCTAC,0.292 RPM ratio (pull-down/input)
9,GATGATTGTTCTCCCAGCTGATGAATTTACAACATCGAGTAAACAAATTTTCCTAATCTTTCTGTTCAAGCGCCATCTAC,1.26 RPM ratio (pull-down/input)
10,GATGATTGTTCTCCCAGCTGATGAATTTGATGTGTCGAGTAAACAAATTTTCCTAATCTTTCTGTTCAAGCGCCATCTAC,6.14 RPM ratio (pull-down/input)
11,GATGATTGTTCTCCCAGCTGATGAATTGCCATCCTCGAGTAAACAAATTTTCCTAATCTTTCTGTTCAAGCGCCATCTAC,0.935 RPM ratio (pull-down/input)
12,GATGATTGTTCTCCCAGCTGATGAATTTATGTTATCGAGTAAACAAATTTTCCTAATCTTTCTGTTCAAGCGCCATCTAC,3.24 RPM ratio (pull-down/input)
13,GATGATTGTTCTCCCAGCTGATGAATTCGCGGCATCGAGTAAACAAATTTTCCTAATCTTTCTGTTCAAGCGCCATCTAC,0.76 RPM ratio (pull-down/input)
14,GATGATTGTTCTCCCAGCTGATGAATTGTAGCTCTCGAGTAAACAAATTTTCCTAATCTTTCTGTTCAAGCGCCATCTAC,0.791 RPM ratio (pull-down/input)
15,GATGATTGTTCTCCCAGCTGATGAATTTCCCGCATCGAGTAAACAAATTTTCCTAATCTTTCTGTTCAAGCGCCATCTAC,0.913 RPM ratio (pull-down/input)
16,GATGATTGTTCTCCCAGCTGATGAATTGTATTTGTCGAGTAAACAAATTTTCCTAATCTTTCTGTTCAAGCGCCATCTAC,6.43 RPM ratio (pull-down/input)
17,GATGATTGTTCTCCCAGCTGATGAATTGTCTGTATCGAGTAAACAAATTTTCCTAATCTTTCTGTTCAAGCGCCATCTAC,0.624 RPM ratio (pull-down/input)
18,GATGATTGTTCTCCCAGCTGATGAATTGGGGGAGTCGAGTAAACAAATTTTCCTAATCTTTCTGTTCAAGCGCCATCTAC,0.355 RPM ratio (pull-down/input)
19,GATGATTGTTCTCCCAGCTGATGAATTCCGACTCTCGAGTAAACAAATTTTCCTAATCTTTCTGTTCAAGCGCCATCTAC,2.16 RPM ratio (pull-down/input)
20,GATGATTGTTCTCCCAGCTGATGAATTGCGACCGTCGAGTAAACAAATTTTCCTAATCTTTCTGTTCAAGCGCCATCTAC,0.963 RPM ratio (pull-down/input)
21,GATGATTGTTCTCCCAGCTGATGAATTTTCTTTGTCGAGTAAACAAATTTTCCTAATCTTTCTGTTCAAGCGCCATCTAC,1.15 RPM ratio (pull-down/input)
